In PubChem BioAssay (NCI):
This is part of a sample that, as a whole, favours compounds with a hit. Of some 79,000 tested, about 15% had one in any assay. Calls of active or inactive are those of the source. No stated cut-off is given here; in the data, active means growth inhibition above about 70%; inactive means the rest.

Legend:
[1] = NCI Yeast Anticancer Drug Screen. Data for the CLN2oe strain (AID 163);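 further: 0% = growth of vehicle-only control cultures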; conditions: S. cerevisiae CLN2oe strain, active compounds read high
Method in brief: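 Growth of a genetically modified yeast strain is measured after compound exposure and compared with cultures given vehicle alone.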

[2] = NCI Yeast Anticancer Drug Screen. Data for the cln2 rad14 strain (AID 165);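 further: 0% = growth equal to vehicle treated cultures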; conditions: S. cerevisiae cln2 rad14 strain, active compounds read high
Method in brief: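 Compounds are applied to the cln2 rad14 yeast strain, and growth is then compared with that of vehicle-treated cultures to give inhibition.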

[3] = NCI Yeast Anticancer Drug Screen. Data for the bub3 strain (AID 167); conditions: S. cerevisiae bub3 mutant strain, active compounds read high
Method in brief: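 Steps: expose the mutant yeast strain to compound; grow alongside vehicle-treated cultures; measure growth; express inhibition against the vehicle cultures.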

[4] = NCI Yeast Anticancer Drug Screen. Data for the wt2 strain (AID 169);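 further: 0% = growth of vehicle-treated yeast cultures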; conditions: S. cerevisiae wt2 strain growth inhibition, active compounds read high
Method in brief: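 This strain belongs to a panel of yeast strains with defined genetic alterations in DNA damage repair or cell cycle control. Compounds are applied, and growth inhibition is measured against vehicle-treated cultures.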

[5] = NCI Yeast Anticancer Drug Screen. Data for the mlh1 strain (AID 171);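 further: 0% = growth of vehicle-treated control cultures of the same strain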; conditions: S. cerevisiae mlh1 strain growth inhibition, active compounds read high
Method in brief: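 Growth of the mutant yeast strain after compound exposure, expressed as inhibition relative to vehicle-only controls.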

[6] = NCI Yeast Anticancer Drug Screen. Data for the sgs1 strain (AID 173);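 further: 0% = growth of vehicle-only control cultures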; conditions: S. cerevisiae sgs1 mutant, active compounds read high
Method in brief: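 Growth of a yeast strain bearing a defined genetic alteration is measured after compound treatment. Inhibition is expressed relative to vehicle-only controls.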

[7] = NCI Yeast Anticancer Drug Screen. Data for the mlh1 rad18 strain (AID 175); conditions: S. cerevisiae mlh1 rad18 strain growth inhibition, active compounds read high
Method in brief: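 Read-out is yeast growth inhibition, calculated against vehicle-only controls. The compound was applied to a strain engineered with DNA damage repair alterations.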

[8] = NCI Yeast Anticancer Drug Screen. Data for the rad18 strain (AID 177); conditions: S. cerevisiae rad18 mutant growth inhibition, active compounds read high
Method in brief: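 Growth of the mutant yeast strain after compound exposure, normalised to vehicle-only cultures.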

[9] = at 5.0 µM (retest, dose inferred, filed as 0.5)
[10] = at 50.0 µM (retest, dose inferred, filed as 5.0)

Measured: growth inhibition

O=S(=O)(N/N=C/c1cccc(Cl)c1)c1ccccc1
inactive: [1]; at 1.2 µM -10% | [1]; at 3.7 µM -7% | [1]; at 11.0 µM 27% | [2]; [9] 20% | [2]; at 50.0 µM 67.4% | [3]; at 1.2 µM 1% | [3]; at 3.7 µM 1% | [3]; [9] -12% | [3]; at 11.0 µM 11% | [3]; at 50.0 µM 63.3% | [4]; at 1.2 µM -4% | [4]; at 3.7 µM -4% | [4]; at 11.0 µM 0% | [5]; at 1.2 µM -3% | [5]; at 3.7 µM 0% | [5]; at 11.0 µM 11% | [6]; at 1.2 µM 1% | [6]; at 3.7 µM 4% | [6]; at 11.0 µM 18% | [7]; [9] 57% | [8]; at 1.2 µM -3% | [8]; at 3.7 µM 1% | [8]; at 11.0 µM 29%
active: [1]; at 33.0 µM 84% | [1]; at 100.0 µM 82% | [2]; [10] 89% | [3]; at 33.0 µM 79% | [3]; [10] 88% | [3]; at 100.0 µM 98% | [4]; at 33.0 µM 86% | [4]; at 100.0 µM 99% | [5]; at 33.0 µM 83% | [5]; at 100.0 µM 99% | [6]; at 33.0 µM 77% | [6]; at 100.0 µM 99% | [7]; [10] 95% | [7]; at 50.0 µM 96.8% | [8]; at 33.0 µM 86% | [8]; at 100.0 µM 99%
